Records with an inconclusive call do not appear. Calls of active or inactive are those of the source. Unless noted, calls come from the whole dose curve; as a rule, active = well fitted curve in the direction sought with a large enough effect in the repeat runs; inconclusive = weak or mixed curves; inactive = no such curve, though single readings can be large; an effect the other way counts as inactive or inconclusive.
Experiments:
[1] = qHTS assay to identify small molecule that activate the aryl hydrocarbon receptor (AhR) signaling pathway - cell viability counter screen (AID 743086);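 note: HepG2 liver cells carrying the AhR DRE luciferase reporter; series mostly up to about 70 µM; nearly all actives have a fitted effect of over 45% in size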
In short: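 HepG2-AhR-luc (HG2L7.5c1) cells, 4000/well, were preincubated 5 h at 37C, exposed to compound in qHTS format for 24 hr at 37C, then given CellTiter-Fluor for 30 min; viability was read as fluorescence in the reporter wells.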

[2] = molecular target: Peroxisome proliferator-activated receptor gamma (Homo sapiens) (UniProt P37231); experiment: qHTS assay to identify small molecule agonists of the peroxisome proliferator-activated receptor gamma (PPARg) signaling pathway (AID 743094; active = well fitted activation curve with a large enough effect in the signal ratio in the repeat runs, not every such curve was filed as active; the % refers to the signal ratio)
Chain of Peroxisome proliferator-activated receptor gamma (Homo sapiens) (P37231 whole entry, looked up): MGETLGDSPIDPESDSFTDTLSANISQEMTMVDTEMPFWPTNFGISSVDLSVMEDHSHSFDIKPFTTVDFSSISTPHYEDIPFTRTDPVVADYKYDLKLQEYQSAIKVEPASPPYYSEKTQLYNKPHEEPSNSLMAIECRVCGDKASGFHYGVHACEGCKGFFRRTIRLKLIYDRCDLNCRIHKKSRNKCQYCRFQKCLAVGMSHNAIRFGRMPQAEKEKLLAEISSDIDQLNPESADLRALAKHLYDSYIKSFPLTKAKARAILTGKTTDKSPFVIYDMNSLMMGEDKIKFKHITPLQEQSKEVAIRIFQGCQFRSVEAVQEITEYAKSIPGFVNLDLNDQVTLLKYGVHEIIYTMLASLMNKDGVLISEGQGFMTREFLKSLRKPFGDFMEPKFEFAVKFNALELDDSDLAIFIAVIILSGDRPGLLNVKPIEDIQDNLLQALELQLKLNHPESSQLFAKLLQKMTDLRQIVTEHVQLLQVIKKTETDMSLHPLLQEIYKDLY
In short: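 Cells from the PPARg UAS-bla HEK293H line are plated and incubated 5 h at 37C. Compounds in DMSO are pinned in and left 17 h at 37C. LiveBLAzer B/G substrate is then added for 1 h at room temperature before fluorescence is measured.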

[3] = molecular target: Peroxisome proliferator-activated receptor gamma (Homo sapiens) (UniProt P37231); experiment: qHTS assay to identify small molecule antagonists of the peroxisome proliferator-activated receptor gamma (PPARg) signaling pathway (AID 743191; calls by dose curve; note: series mostly up to about 63 µM; nearly all actives have a fitted effect of over 30% in size)
In short: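 GeneBLAzer PPARg UAS-bla HEK293H cells carrying a UAS-driven beta-lactamase reporter were plated at 3000 cells/well, preincubated 5 h at 37C, then given compound for 17 h at 37C; LiveBLAzer B/G FRET substrate was read after 1 h at room temperature.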

[4] = qHTS assay to identify small molecule antagonists of the peroxisome proliferator-activated receptor gamma (PPARg) signaling pathway - cell viability counter screen (AID 743194); note: nearly all actives have a fitted effect of over 55% in size
In short: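 PPARg-UAS-bla HEK293H cells were plated, rested 5 h at 37 C, then treated with compounds plus rosiglitazone (50 nM final) for 17 h at 37 C; viability was then read by CellTiter-Glo luminescence after 30 min at room temperature.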

[5] = qHTS assay for small molecule agonists of the antioxidant response element (ARE) signaling pathway - cell viability counter screen (AID 743203; calls by dose curve; note: nearly all actives have a fitted effect of over 55% in size)
In short: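 Cytotoxicity was tested in parallel with the ARE reporter screen. ARE-bla HepG2 cells were exposed to compounds for 16 hrs, and viability was taken from CellTiter-Glo luminescence.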

[6] = qHTS assay for small molecule activators of the heat shock response signaling pathway - cell viability counter screen (AID 743209); note: nearly all actives have a fitted effect of over 50% in size
In short: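 Cytotoxicity counter screen run in parallel with the HSE beta-lactamase reporter, using the same wells. HeLa HSE-bla cells received compound for 5 h at 37 C; ATP-based CellTiter-Glo luminescence was measured after 30 min at room temperature.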

[7] = qHTS assay for small molecule activators of the heat shock response signaling pathway (AID 743210; active = well fitted activation curve with a large enough effect in the signal ratio in the repeat runs, with a control signal flat, not every such curve was filed as active; the % refers to the signal ratio;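 note: HeLa cells with beta-lactamase reporter driven by heat shock elements; series mostly up to about 63 µM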)
In short: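 Activation of heat shock element-controlled beta-lactamase expression is measured in HeLa cells by LiveBLAzer FRET fluorescence, with compound exposure lasting 5 h at 37 C and substrate loading 2.5 h at room temperature.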

[8] = qHTS assay to identify small molecule agonists of the peroxisome proliferator-activated receptor delta (PPARd) signaling pathway - cell viability counter screen (AID 743211); note: nearly all actives have a fitted effect of over 55% in size
In short: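 PPARd-bla HEK293H cells (UAS-beta-lactamase reporter) were treated with compounds for 17 h at 37 C. Viability was then read in the same wells by CellTiter-Glo luminescence after 30 min at room temperature.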

[9] = qHTS assay to identify small molecule antagonists of the peroxisome proliferator-activated receptor delta (PPARd) signaling pathway - cell viability counter screen (AID 743213); note: nearly all actives have a fitted effect of over 50% in size
In short: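 PPARd-bla HEK293H cells were treated with compounds plus agonist L165041 (300 nM final) for 17 h at 37 C. Viability was then read in the same wells by CellTiter-Glo luminescence after 30 min at room temperature.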

[10] = molecular target: Peroxisome proliferator-activated receptor delta (Homo sapiens) (UniProt Q03181); experiment: qHTS assay to identify small molecule antagonists of the peroxisome proliferator-activated receptor delta (PPARd) signaling pathway (AID 743215; active = well fitted inhibition curve with a large enough effect in the signal ratio in the repeat runs, not every such curve was filed as active; the % refers to the signal ratio;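 note: cells stimulated with agonist L165041 at 300 nM final during compound exposure; series mostly up to about 62 µM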)
Chain of Peroxisome proliferator-activated receptor delta (Homo sapiens) (Q03181 whole entry, looked up): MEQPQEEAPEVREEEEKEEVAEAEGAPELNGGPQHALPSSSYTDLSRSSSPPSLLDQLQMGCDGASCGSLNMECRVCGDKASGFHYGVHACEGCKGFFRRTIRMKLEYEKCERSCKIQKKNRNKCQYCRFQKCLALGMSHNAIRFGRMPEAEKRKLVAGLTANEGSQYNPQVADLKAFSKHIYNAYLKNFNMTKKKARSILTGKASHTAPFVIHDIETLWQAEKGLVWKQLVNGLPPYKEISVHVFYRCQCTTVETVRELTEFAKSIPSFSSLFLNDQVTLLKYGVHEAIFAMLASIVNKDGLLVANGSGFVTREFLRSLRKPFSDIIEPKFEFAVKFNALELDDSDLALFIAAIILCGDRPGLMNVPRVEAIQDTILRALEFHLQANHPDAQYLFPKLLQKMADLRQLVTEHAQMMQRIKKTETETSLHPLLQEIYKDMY
In short: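 Cells: HEK293H with a UAS-driven beta-lactamase reporter responsive to PPARd. Compounds were co-added with L165041 (300 nM, final) and incubated 17 h at 37 C before a 2 h room-temperature FRET substrate step and fluorescence reading.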

[11] = qHTS assay to identify small molecule agonists of the farnesoid-X-receptor (FXR) signaling pathway - cell viability counter screen (AID 743218); note: nearly all actives have a fitted effect of over 45% in size
In short: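 Cells were seeded, left 5 h at 37 C and 5% CO2, then dosed with compound in DMSO for 16 h. After the beta-lactamase FRET read, CellTiter-Glo was added and luminescence measured 30 min later.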

[12] = qHTS assay to identify small molecule antagonists of the farnesoid-X-receptor (FXR) signaling pathway - cell viability counter screen (AID 743221; active = well fitted cell-killing curve with a large enough effect in the repeat runs, not every such curve was filed as active; note: nearly all actives have a fitted effect of over 50% in size)
In short: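 FXR-UAS-bla HEK 293T cells were treated with test compounds plus chenodeoxycholic acid (50 uM final) for 16 h at 37 C. Cell viability in the same wells was then read as CellTiter-Glo luminescence after 30 min at room temperature.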

[13] = molecular target: Vitamin D3 receptor (Homo sapiens) (UniProt P11473); experiment: qHTS assay to identify small molecule agonists of the vitamin D receptor (VDR) signaling pathway (AID 743222; calls by dose curve)
Chain of Vitamin D3 receptor (Homo sapiens) (P11473 whole entry, looked up): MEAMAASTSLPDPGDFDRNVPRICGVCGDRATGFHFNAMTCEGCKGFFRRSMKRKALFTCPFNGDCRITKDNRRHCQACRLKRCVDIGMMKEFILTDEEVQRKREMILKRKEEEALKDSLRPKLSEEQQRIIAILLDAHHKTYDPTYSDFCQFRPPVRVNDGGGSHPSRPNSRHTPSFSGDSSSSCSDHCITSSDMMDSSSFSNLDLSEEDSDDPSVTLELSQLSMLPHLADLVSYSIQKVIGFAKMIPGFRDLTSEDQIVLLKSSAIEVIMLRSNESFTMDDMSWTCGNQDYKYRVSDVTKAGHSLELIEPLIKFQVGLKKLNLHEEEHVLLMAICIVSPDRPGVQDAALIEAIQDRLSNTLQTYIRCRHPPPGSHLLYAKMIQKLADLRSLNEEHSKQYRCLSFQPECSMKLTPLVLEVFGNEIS
In short: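 Cells carrying a VDR-driven beta-lactamase reporter are seeded at 2,000 per well and rested 4 h. Compounds in DMSO are added for 16 h at 37C, and FRET substrate fluorescence is measured after 2 h at room temperature.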

[14] = molecular target: Vitamin D3 receptor (Homo sapiens) (UniProt P11473); experiment: qHTS assay to identify small molecule antagonists of the vitamin D receptor (VDR) signaling pathway (AID 743223; active = well fitted inhibition curve with a large enough effect in the signal ratio in the repeat runs, not every such curve was filed as active; the % refers to the signal ratio)
In short: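 VDR-bla cells were plated, incubated 4 h at 37C, then given compound and 1alpha,25-dihydroxyvitamin D3 (3 nM final). After 16 h at 37C, LiveBLAzer B/G FRET substrate was added for 2 h at room temperature and fluorescence read.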

[15] = qHTS assay to identify small molecule agonists of the vitamin D receptor (VDR) signaling pathway - cell viability counter screen (AID 743224); note: series mostly up to about 63 µM; nearly all actives have a fitted effect of over 50% in size
In short: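 Cells: VDR-bla, 2,000/well, settled 4 h. Treatment: compounds in DMSO, 16 h, 37C/5% CO2. Readout: CellTiter-Glo luminescence after 30 min RT.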

[16] = qHTS assay to identify small molecule antagonists of the vitamin D receptor (VDR) signaling pathway - cell viability counter screen (AID 743225); note: nearly all actives have a fitted effect of over 50% in size
In short: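 VDR-bla HEK 293T cells, 4 h pre-incubation at 37C, then compound plus 1-alpha,25-dihydroxyvitamin D3 (3 nM final) for 16 h. After the beta-lactamase FRET read, CellTiter-Glo was added to the same wells; luminescence after 30 min at room temperature.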

[17] = qHTS assay for small molecule agonists of the antioxidant response element (ARE) signaling pathway (AID 743202; active = well fitted activation curve with a large enough effect in the signal ratio in the repeat runs, not every such curve was filed as active; the % refers to the signal ratio)
In short: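 Steps: seed ARE-bla HepG2 cells (2,000/well); incubate 5 h at 37 C; add compounds by pin tool; incubate 16 h at 37 C; add FRET substrate; read fluorescence after 2 h at RT.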

[18] = molecular target: Bile acid receptor (Homo sapiens) (UniProt Q96RI1); experiment: qHTS assay to identify small molecule antagonists of the farnesoid-X-receptor (FXR) signaling pathway (AID 743217; active = well fitted inhibition curve with a large enough effect in the signal ratio in the repeat runs, not every such curve was filed as active; the % refers to the signal ratio)
Chain of Bile acid receptor (Homo sapiens) (Q96RI1 whole entry, looked up): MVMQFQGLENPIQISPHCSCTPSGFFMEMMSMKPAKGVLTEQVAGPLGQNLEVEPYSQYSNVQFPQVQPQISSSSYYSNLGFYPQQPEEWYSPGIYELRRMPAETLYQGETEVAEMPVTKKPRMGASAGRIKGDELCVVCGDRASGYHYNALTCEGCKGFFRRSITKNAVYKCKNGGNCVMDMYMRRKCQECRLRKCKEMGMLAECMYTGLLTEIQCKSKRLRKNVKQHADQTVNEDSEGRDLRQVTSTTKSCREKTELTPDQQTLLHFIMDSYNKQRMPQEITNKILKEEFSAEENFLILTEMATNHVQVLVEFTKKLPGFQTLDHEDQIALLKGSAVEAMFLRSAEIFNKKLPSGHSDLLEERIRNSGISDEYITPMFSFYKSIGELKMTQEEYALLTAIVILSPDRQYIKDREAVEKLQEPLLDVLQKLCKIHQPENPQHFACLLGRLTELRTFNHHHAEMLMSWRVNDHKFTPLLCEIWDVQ
In short: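 Cells carrying a UAS-driven beta-lactamase reporter (GeneBLAzer FXR-UAS-bla HEK 293T) were plated and rested 5 h at 37 °C. Compounds in DMSO were added alongside chenodeoxycholic acid agonist at 50 uM final and left 16 h at 37 °C before FRET substrate readout.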

[19] = molecular target: Bile acid receptor (Homo sapiens) (UniProt Q96RI1); experiment: qHTS assay to identify small molecule agonists of the farnesoid-X-receptor (FXR) signaling pathway (AID 743220; active = well fitted activation curve with a large enough effect in the signal ratio in the repeat runs, not every such curve was filed as active; the % refers to the signal ratio)
In short: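 FXR-UAS-bla HEK 293T cells carrying a UAS-driven beta-lactamase reporter were plated for 5 h at 37C/5% CO2, then exposed to DMSO-dissolved Tox21 10K compounds for 16 h at 37C. A LiveBLAzer B/G FRET substrate was loaded for 2 h at room temperature before fluorescence reading.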

[20] = molecular target: Peroxisome proliferator-activated receptor delta (Homo sapiens) (UniProt Q03181); experiment: qHTS assay to identify small molecule agonists of the peroxisome proliferator-activated receptor delta (PPARd) signaling pathway (AID 743212; calls by dose curve)
In short: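 Cells expressing a UAS-driven beta-lactamase reporter (PPARd-bla HEK293H) were given test compounds after a 5 h settle and kept at 37 C. Reporter activity was then measured as FRET fluorescence using LiveBLAzer B/G substrate.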

Measured: Potency

CCN(CC)C(C)CN1c2ccccc2Sc2ccccc21 (stereo not drawn)
not listed: [17] | [18] | [19] | [20]
inactive: all other assays above

Cc1ccc(C)o1
not listed: [6] | [9] | [20]
inactive: all other assays above

N#Cc1cc2ccccc2c2ccccc12
not listed: [8] | [16] | [17]
inactive: all other assays above

NCCCOCCOCCOCCCN
not listed: [10] | [14] | [16] | [17] | [18] | [19] | [20]
inactive: all other assays above

Cc1ccc(O)c([C@H](CCN(C(C)C)C(C)C)c2ccccc2)c1
inactive: [1] | [2] | [3] | [4] | [5] | [6] | [7] | [10] | [11] | [13] | [14]

CCC(=O)OC(C)(C)C1CC=C(C)CC1 (stereo not drawn)
not listed: [5] | [6] | [11] | [13] | [14] | [17] | [20]
inactive: all other assays above

CCCCOc1ccc(CC(=O)NO)cc1
inactive: [1] | [2] | [3] | [4] | [5] | [6] | [7] | [10] | [14] | [15] | [16]

CC(=O)OC/C=C/c1ccccc1
not listed: [6] | [7] | [9] | [11] | [16]
inactive: all other assays above

O=C(c1ccc(O)cc1)c1ccc(O)cc1
not listed: [5] | [9] | [10] | [12] | [14] | [18] | [19]
inactive: all other assays above

COc1ccc(C(C)=O)cc1
inactive: [1] | [2] | [3] | [4] | [5] | [6] | [9] | [12] | [14] | [15] | [16]

Cc1cccc(Oc2ccccc2)c1
not listed: [6] | [7] | [15] | [16] | [18] | [19]
inactive: all other assays above

CCCCOc1cc(C(=O)OCCN(CC)CC)ccc1N
not listed: [6] | [10] | [17] | [20]
inactive: all other assays above

c1ccc(CNCc2ccccc2)cc1
not listed: [6] | [9] | [16] | [18] | [19]
inactive: all other assays above

c1ccc(-c2nc[nH]c2-c2ccccc2)cc1
not listed: [6] | [13] | [17] | [18] | [19] | [20]
inactive: all other assays above

O=S1(=O)c2cccc3cccc(c23)N1CCCN1CCN(c2ccc(F)cc2)CC1
not listed: [7] | [8] | [10] | [17] | [20]
inactive: all other assays above

CCCCCCCCCCCCCCCCCBr
not listed: [6] | [7] | [10] | [20]
inactive: all other assays above

CCCCCCCCCCCCCCCC(=O)OC/C=C(C)/C=C/C=C(C)/C=C/C1=C(C)CCCC1(C)C
not listed: [7] | [11] | [17]
inactive: all other assays above

Cc1occc1S
not listed: [6] | [7] | [9] | [17] | [18] | [19]
inactive: all other assays above

Reference: PubChem BioAssay (Tox21)
